Source: PubChem BioAssay (National Center for Advancing Translational Sciences (NCATS))
Caspase-1 inhib: caspase-1 (human) inhibition, allosteric or competitive | P29466 | Caspase-1 enzyme, Ac-WEHD-AFC fluorogenic rate | Potency, µM (highest dose often 57.5 µM), most hits filed as inhibitors | actives 0.03% (n = 75,000) | AID 900
Target sequence (P29466 120-297 limits assumed): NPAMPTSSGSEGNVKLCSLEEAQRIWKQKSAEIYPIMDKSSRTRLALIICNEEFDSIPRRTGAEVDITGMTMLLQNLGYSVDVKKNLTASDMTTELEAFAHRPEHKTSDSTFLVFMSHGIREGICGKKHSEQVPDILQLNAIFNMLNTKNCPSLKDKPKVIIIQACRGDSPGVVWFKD
Target sequence (P29466 317-404 limits assumed): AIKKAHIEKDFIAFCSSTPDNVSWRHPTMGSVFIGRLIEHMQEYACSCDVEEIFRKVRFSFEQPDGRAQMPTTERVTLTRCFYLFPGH
USP2a inh: blocks human ubiquitin-specific protease USP2a; O75604; USP2a enzymatic assay, qHTS inhibition; Potency, µM (top dose mostly 38.3 µM), actives largely listed as inhibitors; actives 0.1% (n = 60,000); note: nearly all actives have a fitted effect of over 60% in size
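Coupled readout: USP2-cleaved Ub-PLA2 (20nM final) turns over NBD C6-HPC (20uM final), Ex 460nm/Em 535nm after 2.5 h, time-zero read flagging artifacts. Enzyme (20nM final, pH 8.0 Tris) given 30 min RT with compound first; NEM defines full inhibition.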
HEK293 cAMP cs: parental HEK293 cAMP activation (counter-screen) | actives 2.5% (n = 73,000) | parental HEK293 CNG cAMP sensor, membrane potential fluorescence | Potency, µM (top dose mostly 57.1 µM), hits mostly activators | AID 938; note: nearly all actives have a fitted effect of over 55% in size
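Parental HEK 293 cells stably expressing a cAMP-gated CNG channel were loaded with membrane potential dye containing 100 uM RO 20-1724 for 60 min. Compound added for 30 min; depolarization read as fluorescence intensity at 590 nm.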
TSHR ag: TSH receptor (human) agonism; P16473; HEK293-CNG-TSHR cells (CNG channel as cAMP sensor), membrane potential dye, cAMP; Potency, µM (doses to about 57.1 µM), actives largely listed as activators; actives 0.48% (n = 73,000); active = well fitted activation curve with a large enough effect in the main read-out, with a control signal flat, not every such curve was filed as active; inconclusive = small, poorly fitted or top-dose-only effect, or a change in a side signal; inactive = no such curve, though single readings can be large or run the other way; reference of the percent scale not stated here;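 note: the control signal comes from parental cells without the receptor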
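HEK 293 cells stably expressing TSHR and a modified CNG channel, with CNG-only parental cells as counterscreen, were preloaded 60 min at room temperature with membrane potential dye containing 100 uM RO 20-1724. Compound exposure was 30 min, and depolarization was read as fluorescence at 590 nm.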
Caspase-7 inhib: blocks human caspase-7 allosterically or competitively; recombinant caspase-7, Ac-DEVD-AFC fluorescence rate; Potency, µM (series often up to 57.5 µM), actives largely listed as inhibitors; actives 0.02% (n = 75,000); active = well fitted inhibition curve with a large enough effect in the main read-out, with a control signal flat, not every such curve was filed as active; inconclusive = small, poorly fitted or top-dose-only effect, or a change in a side signal
Target sequence (P55210 24-198 limits assumed): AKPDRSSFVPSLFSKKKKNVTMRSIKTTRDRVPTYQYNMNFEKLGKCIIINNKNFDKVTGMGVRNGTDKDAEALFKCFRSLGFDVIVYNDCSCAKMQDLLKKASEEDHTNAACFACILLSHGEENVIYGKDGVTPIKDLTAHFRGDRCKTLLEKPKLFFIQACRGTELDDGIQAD
Target sequence (P55210 207-303 limits assumed): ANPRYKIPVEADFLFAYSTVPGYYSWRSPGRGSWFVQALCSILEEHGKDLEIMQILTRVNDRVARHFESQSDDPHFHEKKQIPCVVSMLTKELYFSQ
CRE-bla Fsk: CRE-bla signaling modulation under forskolin stimulation; actives 2.5% (n = 71,000); CHO CRE-bla reporter (cAMP response element driving beta-lactamase), forskolin EC10, beta-lactamase ratio; AID 662; Potency, µM (doses to about 38.2 µM), hits mostly activators; active = well fitted activation curve with a large enough effect in the signal ratio, with a control signal flat, not every such curve was filed as active; inconclusive = small, poorly fitted or top-dose-only effect, or effect the other way, or a change in a side signal; the % refers to the signal ratio
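CRE-bla CHO reporter cells treated with compound titration plus EC10 NKH 477 (water-soluble forskolin), incubated 3 h at 37 °C; CCF4 loading 2 h at room temperature, 460/530 nm emission ratio read, AC50 values derived for positive or negative modulators.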
Each line names hits and unclear results; the compound was inactive in the other large screens; ! = not confirmed by another sample. Rows were chosen to be rich in hits. Some 5% of all compounds tested hit in one or more screens of this group. Unless noted, calls come from the whole dose curve; as a rule, active = well fitted curve in the direction sought with a large enough effect; inconclusive = small, poorly fitted or top-dose-only effect, or another doubt; inactive = no such curve, though single readings can be large; an effect the other way counts as inactive or inconclusive.

Cn1nc(C(=O)Nc2cccnc2)c2ccccc2c1=O	CRE-bla Fsk 10µM
CC(C)[C@@H]1O[C@H](/C=C\c2ccccc2)OCC1(C)C	none (no result: USP2a inh)
CCOC(=O)c1oc2ccccc2c1NC(=O)Cc1cccs1	CRE-bla Fsk inconclusive (no result: TSHR ag)
O=C(N[C@@H](c1ccccc1)[C@@H]1C[C@H]1C(=O)NCc1ccccc1)OCc1ccccc1	HEK293 cAMP cs 13µM, TSHR ag inconclusive (no result: USP2a inh)
C[N+](C)(C)CCN(Cc1cccs1)c1ccccn1	none (no result: USP2a inh)
CC(C)C(=O)Nc1cc(C(F)(F)F)ccc1N1CCOCC1	CRE-bla Fsk inconclusive
Cc1ccc(C[C@H](Cc2nc3ccccc3[nH]2)c2nc3ccccc3[nH]2)cc1	CRE-bla Fsk inconclusive (no result: Caspase-1 inhib, USP2a inh, Caspase-7 inhib)
C#CCOC(=O)[C@H](N)CC(N)=O	none (no result: USP2a inh)
Cc1cc(C(=O)OCC(=O)N2CC(C)CC(C)C2)c(C)o1 (stereo unspecified)	none
COC(=O)NC(CC(C)=O)c1ccc(F)cc1 (stereo unspecified)	none (no result: USP2a inh, CRE-bla Fsk)
Cc1cccc(-n2c(SCC(=O)NCc3ccco3)nc3ccccc3c2=O)c1	HEK293 cAMP cs inconclusive, TSHR ag inconclusive, CRE-bla Fsk inconclusive
Cc1ccccc1-c1nc(Nc2ccncc2)c2ccccc2n1	CRE-bla Fsk 3.98µM
CCCCNC(=O)CN1C(=O)C(CC)Oc2ccc(Cl)cc21 (stereo unspecified)	HEK293 cAMP cs 10µM, TSHR ag inconclusive
COc1ccc(OC)c(C(c2nnnn2CCC(C)C)N2CCN(C(=O)c3ccco3)CC2)c1 (stereo unspecified)	HEK293 cAMP cs 15.8µM, TSHR ag inconclusive
CC(C)(C)c1cc(Br)c(O)c(CN(Cc2cc(C(C)(C)C)cc(Br)c2O)C2CCCCC2)c1	HEK293 cAMP cs inconclusive, TSHR ag inconclusive (no result: USP2a inh)
O=C(COc1ccc(Cl)cc1Cl)N1CCCCCC1	HEK293 cAMP cs 3.98µM, TSHR ag inconclusive, CRE-bla Fsk inconclusive
Nn1c(SCc2csc(-c3ccccc3)n2)nnc1-c1cccs1	HEK293 cAMP cs 25.1µM, TSHR ag inconclusive
COc1ccc(CNc2ncncc2-c2ccoc2)c(OC)c1	HEK293 cAMP cs 10µM, TSHR ag inconclusive
Cc1cc(NC(=O)c2ccccc2NS(=O)(=O)c2c(C)c(C)cc(C)c2C)no1	HEK293 cAMP cs 32µM, TSHR ag inconclusive, CRE-bla Fsk inconclusive
C=C(C)C(=O)OCC1CN2C(CCC(C)C2c2ccc(Br)cc2)C(=O)O1 (stereo unspecified)	HEK293 cAMP cs 1.6µM!, TSHR ag inconclusive (no result: USP2a inh, CRE-bla Fsk)
Cc1ccc(-c2nn3c(C)nnc3c3ccccc23)cc1S(=O)(=O)N1CCN(CCO)CC1	CRE-bla Fsk inconclusive
CN(Cc1ccco1)c1ncnc2ccc(-c3ccoc3)cc12	HEK293 cAMP cs 15.8µM, TSHR ag inconclusive, CRE-bla Fsk inconclusive
COc1ccc(C2C(C(=O)N3CC(C)CC(C)C3)c3ccccc3C(=O)N2C)cc1 (stereo unspecified)	HEK293 cAMP cs 15.8µM, TSHR ag inconclusive
c1cncc(CNc2ncncc2-c2ccoc2)c1	none
C[N+](C)([O-])CCC=C1c2ccccc2CCc2ccccc21	none (no result: USP2a inh)
N#CCSc1nc2cc(C(=O)N3CCC(C(N)=O)CC3)ccc2c2nc3ccccc3n12	CRE-bla Fsk 2.5µM
COc1ccccc1C(=O)N1CCN(c2nc3cc(C)c(C)cc3cc2C#N)CC1	HEK293 cAMP cs 12.6µM, TSHR ag inconclusive, Caspase-7 inhib inconclusive, CRE-bla Fsk inconclusive (no result: Caspase-1 inhib)
CN(C)c1nc(N)nc(CSc2nc3cc(Cl)ccc3o2)n1	CRE-bla Fsk 2.51µM
COc1ccc(-c2cc(C(F)F)n3ncc(C(=O)N4CCN(C(=O)c5ccco5)CC4)c3n2)cc1	Caspase-7 inhib inconclusive, CRE-bla Fsk 16µM (no result: Caspase-1 inhib, USP2a inh, TSHR ag)
Nc1ncnc2c1nc(Br)n2[C@@H]1O[C@H]2COP(=O)(O)O[C@@H]2[C@H]1O	HEK293 cAMP cs inconclusive, TSHR ag inconclusive, CRE-bla Fsk inconclusive
COC(=O)CNc1nc(-c2ccncc2)nc2ccccc12	CRE-bla Fsk 12.6µM (no result: TSHR ag)
O=C(CSc1nnc(-c2ccccn2)n1Cc1ccco1)c1ccc(Cl)cc1	HEK293 cAMP cs 25.1µM, TSHR ag inconclusive
c1cc(CSc2ncnc3nc[nH]c23)ccn1	none (no result: USP2a inh)
COCCn1nnnc1C(c1ccc(OC)cc1OC)N1CCN(c2ccccc2)CC1 (stereo unspecified)	none (no result: USP2a inh)
NC(=O)[C@@H]1CCCN1Cc1ccc2c(c1)OCO2	none (no result: USP2a inh)
CCCC(=O)NCCc1cc2c(C)ccc(C)c2[nH]c1=O	CRE-bla Fsk 12.6µM (no result: USP2a inh)
CCCNC(=O)C1=C(C)C(=O)OC12CCC(C)CC2 (stereo unspecified)	none (no result: USP2a inh)
COc1ccc(C2C(C(=O)N3CCC(C)CC3)c3ccccc3C(=O)N2C)cc1 (stereo unspecified)	HEK293 cAMP cs inconclusive, TSHR ag inconclusive
COc1ccc(C(c2nnnn2Cc2cccs2)N2CCN(c3ccccc3F)CC2)cc1 (stereo unspecified)	HEK293 cAMP cs 20µM, TSHR ag inconclusive, CRE-bla Fsk inconclusive
CC(=O)C[C@H](O)[C@@H](NC(=O)OC(C)(C)C)C(C)C	none (no result: USP2a inh, CRE-bla Fsk)
C=CCn1c(SCc2nc3ccccc3c(=O)[nH]2)nnc1-c1cc2cc(Cl)ccc2o1	HEK293 cAMP cs 31.6µM, TSHR ag inconclusive
O=C(NCCCN1CCCCCC1)[C@@H](c1ccccc1)C1CCCCC1	HEK293 cAMP cs 15.8µM, TSHR ag inconclusive, CRE-bla Fsk inconclusive (no result: USP2a inh)
O=c1c2ccccc2nc(SCc2cn3ccsc3n2)n1-c1ccccc1	HEK293 cAMP cs inconclusive, TSHR ag inconclusive, CRE-bla Fsk 1.26µM
CCCn1c(C)nc2c(N(CCN(C)C)Cc3ccccc3)nc(C)nc21	HEK293 cAMP cs inconclusive, TSHR ag inconclusive, CRE-bla Fsk 12.6µM (no result: USP2a inh)
CC(=O)c1c(C(C)=O)c(C)n(-c2ccc(C(=O)O)cc2)c1C	none
O=[N+]([O-])c1ccc2ncccc2c1CCc1c([N+](=O)[O-])ccc2ncccc12	HEK293 cAMP cs inconclusive, TSHR ag inconclusive, CRE-bla Fsk inconclusive (no result: USP2a inh)
COc1cccc(O)c1O	none (no result: HEK293 cAMP cs, TSHR ag, CRE-bla Fsk)
CN(C)C[C@H]1CCC2=C(C1=O)C(c1ccc(Cl)c(Cl)c1)C1=C(CC[C@H](CN(C)C)C1=O)O2	none (no result: USP2a inh)
c1cncc(CNCc2cccnc2)c1	none (no result: USP2a inh)
CCn1c(=O)c2[nH]c(-c3ccccc3)nc2n(CC)c1=O	TSHR ag inconclusive, CRE-bla Fsk inconclusive
COCCn1c(N)c(C(=O)OCc2ccccc2)c2nc3ccccc3nc21	Caspase-7 inhib inconclusive, CRE-bla Fsk 10µM (no result: Caspase-1 inhib)
Cc1cc(C)n2cc(CSc3nnc(-c4ccccc4)o3)nc2n1	CRE-bla Fsk 12.6µM
Cc1cc(NC(=O)CC2CCCC2)n(-c2nc3ccccc3[nH]2)n1	HEK293 cAMP cs 25µM, TSHR ag inconclusive, CRE-bla Fsk inconclusive
